Bioassay records from PubChem BioAssay.
An excerpt weighted towards active compounds, which were near 2.5% of everything screened.
UHRF1 binding: blocks human UHRF1 binding to methylated DNA. Q96T88. UHRF1 binding to methylated oligo, TR-FRET. inhibition, % at 4.4 µM. hit rate 0.75% among 370,000. AID 687016; in the data active = inhibition above about 21%;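 note: UHRF1 SRA domain binding a hemimethylated CpG hairpin DNA probe; 0% = median of test compound wells and 100% = reference inhibitor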
LEDGF integ inh: blocks HIV-1 LEDGF/p75-dependent DNA integration; TR-FRET IN-LEDGF/p75 DNA integration, Eu/Cy5; hit rate 0.64% among 370,000; inhibition, % at 3.7 µM;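 active = inhibition above the screen-wide mean plus 3 SD, cut at about 13% in these data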;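 note: signal is the Cy5 over europium emission ratio at 671 and 618 nm; 0% = plate median of compound wells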
PRMT1 FP inh: inhibitors of human PRMT1. Q99873. recombinant PRMT1, activity-based probe fluorescence polarization. inhibition, % at 2.79 µM. hit rate 1.3% among 370,000. AID 652257;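 active = inhibition above about 21% made by adding two undisclosed values, limit read from the data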
MBD2 DNA inh: MBD2-methylated oligo binding inhibition | Q9UBB5 | TR-FRET, MBD2 binding to methylated oligonucleotide | inhibition, % at 4.4 µM | hit rate 0.31% among 370,000 | AID 686964; in the data active = inhibition above about 13%
Target sequence (Q9UBB5 whole entry, looked up): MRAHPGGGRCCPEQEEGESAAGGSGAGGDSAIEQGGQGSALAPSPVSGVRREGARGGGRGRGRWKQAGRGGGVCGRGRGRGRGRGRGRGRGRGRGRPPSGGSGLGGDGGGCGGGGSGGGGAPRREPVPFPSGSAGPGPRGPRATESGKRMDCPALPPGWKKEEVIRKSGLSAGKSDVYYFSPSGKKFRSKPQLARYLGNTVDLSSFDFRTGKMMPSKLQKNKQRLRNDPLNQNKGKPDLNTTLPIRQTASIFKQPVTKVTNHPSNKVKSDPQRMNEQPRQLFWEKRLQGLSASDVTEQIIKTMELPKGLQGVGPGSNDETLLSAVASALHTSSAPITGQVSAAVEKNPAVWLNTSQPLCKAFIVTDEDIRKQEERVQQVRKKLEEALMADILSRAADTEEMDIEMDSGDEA
Starred values were filed as active, the others as inactive.

What do the screens show for `N#CC1(C#N)CC(C=O)=C(N)C1(C#N)CC(=O)c1ccc(F)cc1` (stereo not given)?
UHRF1 binding: -8; LEDGF integ inh: 2; PRMT1 FP inh: 24*; MBD2 DNA inh: -10

Results for Cc1cccc(C(=O)N/C(=C\c2ccco2)C(=O)N2CCCC2)c1 ?
UHRF1 binding: -1; LEDGF integ inh: 7; PRMT1 FP inh: 23*; MBD2 DNA inh: -4

How did O=C1CCCc2cc3c(ccc4ccccc43)cc21 do in these assays?
UHRF1 binding: 0; LEDGF integ inh: -6; PRMT1 FP inh: 0; MBD2 DNA inh: 3

How did O=C(CN1C(=O)CCSc2ccccc21)Nc1cccc(Cl)c1F do in these assays?
UHRF1 binding: 1; LEDGF integ inh: -3; PRMT1 FP inh: 16; MBD2 DNA inh: -1

How did Cn1c(=O)c2ncn(C)c2n(C)c1=O do in these assays?
UHRF1 binding: 13; LEDGF integ inh: 3; PRMT1 FP inh: 3; MBD2 DNA inh: -2

Results for CCOC(=O)Nc1ccc2c(c1)N(CCCN(C)C)c1ccccc1CC2 ?
UHRF1 binding: 2; LEDGF integ inh: -8; PRMT1 FP inh: 2; MBD2 DNA inh: -1

What do the screens show for `Cc1ccc2cc(NC(=O)C3(C)CCN3CC(C)C)ccc2n1` (stereo not given)?
UHRF1 binding: -1; LEDGF integ inh: 3; PRMT1 FP inh: -3; MBD2 DNA inh: -3

What do the screens show for `Cc1cc(NC(=O)CCC(=O)N(CC(=O)NCC2CCCO2)c2cccc(F)c2)no1` (stereo not given)?
UHRF1 binding: 0; LEDGF integ inh: 41*; PRMT1 FP inh: 4; MBD2 DNA inh: -6

What do the screens show for `COc1ccc(-c2coc3cc(OC(C)=O)ccc3c2=S)cc1`?
UHRF1 binding: -1; LEDGF integ inh: -2; PRMT1 FP inh: 22*; MBD2 DNA inh: -2

Results for S=C(Nc1cccnc1)NC1CCCCCCC1 ?
UHRF1 binding: 1; LEDGF integ inh: -4; PRMT1 FP inh: 4; MBD2 DNA inh: 2

Results for CC(c1ccco1)N(C(=O)c1ccccc1NS(=O)(=O)c1cc([N+](=O)[O-])ccc1Cl)c1ccccn1 (stereo not given) ?
UHRF1 binding: 26*; LEDGF integ inh: 4; PRMT1 FP inh: 3; MBD2 DNA inh: 6

Results for COc1cccc(-n2cc(CNC(=O)C3CCC(=O)N(C4CC4)C3)cn2)c1 (stereo not given) ?
UHRF1 binding: 21*; LEDGF integ inh: 4; PRMT1 FP inh: -1; MBD2 DNA inh: 9

How did COc1ccc(CN2CCNC(=O)C2CC(=O)N(C)CC2CCOCC2)cc1OC (stereo not given) do in these assays?
UHRF1 binding: 0; LEDGF integ inh: 2; PRMT1 FP inh: -3; MBD2 DNA inh: -3

How did C/C(=N/NC(=O)C1CC1(c1ccccc1)c1ccccc1)c1ccco1 (stereo not given) do in these assays?
UHRF1 binding: 28*; LEDGF integ inh: -1; PRMT1 FP inh: 2; MBD2 DNA inh: 2

Results for CCC/C=C1/CCCOC(C(=O)NCc2ccc(C)o2)(C(F)(F)F)C1 (stereo not given) ?
UHRF1 binding: 4; LEDGF integ inh: -1; PRMT1 FP inh: 45*; MBD2 DNA inh: 5

What do the screens show for `CCOC(=O)c1ccc(NC(=O)COc2ccc(CNCCO)cc2OCC)cc1`?
UHRF1 binding: 102*; LEDGF integ inh: -10; PRMT1 FP inh: 0; MBD2 DNA inh: 4

What do the screens show for `CC(C)(C)c1ccc(C(=O)Nc2cc(Cl)ccc2-c2nn[nH]n2)cc1`?
UHRF1 binding: 1; LEDGF integ inh: -1; PRMT1 FP inh: 7; MBD2 DNA inh: -3

How did COc1cc(C2C3CN(C)CC=C3C(C#N)=C(N)C2(C#N)C#N)ccc1OC(C)C (stereo not given) do in these assays?
UHRF1 binding: -5; LEDGF integ inh: 2; PRMT1 FP inh: 8; MBD2 DNA inh: -5

What do the screens show for `c1coc(-c2nc3ccccc3nc2-c2ccco2)c1`?
UHRF1 binding: 53*; LEDGF integ inh: 48*; PRMT1 FP inh: 42*; MBD2 DNA inh: 6

Results for Cc1nc2ccc(NC(=O)c3ccc(S(=O)(=O)N(C)c4ccccc4)cc3)cc2s1 ?
UHRF1 binding: 26*; LEDGF integ inh: 5; PRMT1 FP inh: 0; MBD2 DNA inh: 1

What do the screens show for `Cn1c(CNC(=O)C(Cc2ccccc2)NC(=O)c2cccc(F)c2)cc(=O)n(C)c1=O` (stereo not given)?
UHRF1 binding: 1; LEDGF integ inh: -4; PRMT1 FP inh: 3; MBD2 DNA inh: 1

Results for C/C(Cn1cnc([N+](=O)[O-])n1)=N/NC(=O)COc1ccccc1Cl ?
UHRF1 binding: 24*; LEDGF integ inh: -2; PRMT1 FP inh: 1; MBD2 DNA inh: 4

What do the screens show for `Cc1ccccc1CC(=O)NC1CCCCCC1`?
UHRF1 binding: -1; LEDGF integ inh: -2; PRMT1 FP inh: -1; MBD2 DNA inh: -4

Results for CCCCOc1ccc(C(=O)NC2CCCCN(CCC)C2=O)cc1 (stereo not given) ?
UHRF1 binding: -1; LEDGF integ inh: -2; PRMT1 FP inh: -1; MBD2 DNA inh: -1

How did O=C(Nc1ccc2cn[nH]c2c1)c1c(Cl)cccc1Cl do in these assays?
UHRF1 binding: 22*; LEDGF integ inh: 1; PRMT1 FP inh: 7; MBD2 DNA inh: 7

How did CC(C)c1ccc(S(=O)(=O)N2CCN(C(=O)c3cccc(S(=O)(=O)N4CCOCC4)c3)CC2)cc1 do in these assays?
UHRF1 binding: 0; LEDGF integ inh: 1; PRMT1 FP inh: -9; MBD2 DNA inh: 0

How did Cc1c(C(=O)O)sc2nc(-c3cccs3)cc(C(F)(F)F)c12 do in these assays?
UHRF1 binding: -1; LEDGF integ inh: 5; PRMT1 FP inh: 1; MBD2 DNA inh: 0

What do the screens show for `Cc1nn(Cc2nnc(SCC(=O)Nc3cccc(C(F)(F)F)c3)n2C)c(C)c1[N+](=O)[O-]`?
UHRF1 binding: 41*; LEDGF integ inh: 0; PRMT1 FP inh: -1; MBD2 DNA inh: 0

How did Clc1ccc2oc(-c3cccnc3)nc2c1 do in these assays?
UHRF1 binding: -8; LEDGF integ inh: 0; PRMT1 FP inh: -3; MBD2 DNA inh: -6

How did O=C(CC1N=C(Cc2ccccc2)NNC1=O)N/N=C/c1ccc([N+](=O)[O-])cc1 (stereo not given) do in these assays?
UHRF1 binding: 0; LEDGF integ inh: 2; PRMT1 FP inh: 0; MBD2 DNA inh: -6

What do the screens show for `COC(=O)c1sc(S(=O)(=O)N2CCCCC2)c(C(=O)OC)c1C`?
UHRF1 binding: -2; LEDGF integ inh: 2; PRMT1 FP inh: -2; MBD2 DNA inh: 0

What do the screens show for `CC(=O)c1ccc(N(CC(=O)NC2CCS(=O)(=O)C2)S(=O)(=O)c2ccc(C)cc2)cc1` (stereo not given)?
UHRF1 binding: 4; LEDGF integ inh: 0; PRMT1 FP inh: -2; MBD2 DNA inh: -1

Results for CCc1ccc(C(=O)CSc2ncn[nH]2)cc1 ?
UHRF1 binding: 2; LEDGF integ inh: 2; PRMT1 FP inh: 23*; MBD2 DNA inh: 0

What do the screens show for `O=Cc1ccc(N2Cc3ccccc3C2)cc1`?
UHRF1 binding: -14; LEDGF integ inh: 18*; PRMT1 FP inh: -3; MBD2 DNA inh: -4

What do the screens show for `CN(C)c1ccc(C(=O)NC2(N3CCC3=O)CCCC2)cc1`?
UHRF1 binding: 31*; LEDGF integ inh: -5; PRMT1 FP inh: 3; MBD2 DNA inh: 4
